From PubChem BioAssay (NCATS) come the findings set out here.

Values without a mark were called inactive. Results filed as inconclusive are left out. The source made the active and inactive calls. Unless noted, calls follow the shape of the dose curve; as a rule, active = well fitted curve in either direction with a large enough effect (not every such curve was filed as active); inconclusive = small, poorly fitted or top-dose-only effect, or another doubt; inactive = flat fitted curve, though single readings scatter.

In assay [1] the target is Lysosomal acid glucosylceramidase (Homo sapiens) (UniProt P04062). Description: Glucocerebrosidase-p2 (AID 348; in the data active = potency below about 10 µM; also: potency is read from the fitted curve at half-maximal effect). The conditions noted are these: purified GBA, blue fluorogenic substrate, 40 min. In short, it runs like this:
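Compounds titrated from 0.6 nM upwards against 0.2 nM enzyme in pH 5.9 citric acid/KH2PO4, taurocholate, tween-20; blue fluorogenic substrate 80 uM, 40 min room temperature, stopped and read Ex 365/Em 440 for AC50.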

A short description of assay [2]: AP1 Signaling Pathway (AID 357).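 Also: ME-180 reporter cells stimulated with EGF at its EC50 level; % is scaled to controls: 0 for no effect and ±100 for the full control effect.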 The conditions noted are these: ME-180 AP-1-bla reporter, EGF-induced, beta-lactamase ratio, 5 h; at 7.69 µM (top of the series) unless noted. Summed up:
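First, ME-180 AP-1-bla cells were cultured overnight at 37 °C in low-serum Opti-MEM. Next, titrated compounds with EC50 EGF were incubated 5 hours. Finally, CCF4 was added for 2.5 hours and the 460/530 nm ratio recorded.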

The target of assay [3] is Cytochrome P450 1A2 (Homo sapiens) (UniProt P05177). Description: p450-cyp1a2 (AID 410; calls by dose curve; also: potency is read from the fitted curve at half-maximal effect;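 as to activity change, negative = inhibition: -100% = full effect of reference inhibitor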). The note with it: recombinant CYP1A2, luciferin-ME demethylation, luminescence; series mostly up to 11.4 µM. In short, it runs like this:
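Inhibition was calculated relative to 57 uM furafylline (full inhibition). The reaction used human CYP1A2 at 20nM with Luciferin-ME at its Km, 100uM, driven by an NADPH-regenerating system for 60 min at room temperature.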

A short description of assay [4]: NFAT Signaling Pathway (AID 444).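 Also: carbachol stimulus at about its EC50 of 1 µM final; % is scaled to controls: 0 for no effect and ±100 for the full control effect.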 The note with it: Jurkat NFAT-bla M1, carbachol, beta-lactamase ratio, 5 h; at 7.69 µM (top of the series) unless noted. Summed up: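 Read-out: CCF4 FRET ratio (460 nm/530 nm) after 1 h RT dye loading, used for %activity and AC50 from titration series. Cells: Jurkat NFAT-β-lactamase/M1 line, treated with compound plus 1 uM carbachol for 5 h, 37 °C.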

The nature of assay [5]: Stat Signaling Pathway (AID 446).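 Also: ME-180 cervical cancer cells given 40 pM IL-6 alongside compound; SIE-controlled beta-lactamase reporter measured as 460/530 nm FRET emission ratio; % is scaled to controls: 0 for no effect and ±100 for the full control effect.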 The conditions noted are these: ME-180 (cervical carcinoma) SIE beta-lactamase reporter, IL-6 stimulated, 5 h; at 7.69 µM (top of the series) unless noted. Summed up:
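ME-180 cells carrying a SIE-driven beta-lactamase reporter are stimulated with 40 pM IL-6 for 5 h at 37C in the presence of compound. The 460/530 nm FRET substrate ratio is read after 2.5 h at RT. Data are normalised to 300 pM IL-6 and to 125 nM JAK inhibitor controls.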

For assay [6], the target named is Glucocorticoid receptor (Homo sapiens) (UniProt P04150). The assay is described as follows: GR-GFP Redistribution (AID 450;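 active = compounds whose dose series gives a full or clear partial fitted curve of increased nuclear translocation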; also: potency is read from the fitted curve at half-maximal effect). The conditions noted are these: U2OS GR-GFP nuclear translocation, laser cytometry, 2 h.
Assay [7] shares this target. Description: GR-EFC Redistribution (AID 451; calls by dose curve; also: potency is read from the fitted curve at half-maximal effect). The conditions noted are these: CHO-K1 GR-EFC translocation, beta-gal luminescence, 2 h. Summed up:
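Translocation of GR-ED fusion to nuclear EA restores b-gal, read by luminescence after 1 h room-temperature detection. Engineered CHO-K1 biosensor cells, 1,000/well, exposed 2 h at 37 C to titrations up to 46 uM final.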

In assay [8] the target is Mitogen-activated protein kinase 10 (Mus musculus) (UniProt Q61831). Description: JNK3 AlphaScreen Assay (AID 530).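 Also: kinase came from lysate of stimulated human HepG2 cells; signal reports phosphorylation of biotinylated GST-cJun 1-79 at Ser73 with 10 µM ATP; % is scaled to controls: 0 for no effect and ±100 for the full control effect.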 The conditions noted are these: JNK3 lysate, c-Jun phosphorylation; series mostly up to 57.1 µM. In short, it runs like this: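 Room-temperature AlphaScreen kinase assay; pre-activated HepG2 lysate as JNK3 source, biotin-GST-cJun(1-79) substrate, 10 uM ATP, compound 15 min preincubation.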
A general note: Alpha assays give light when donor and acceptor beads are brought close together.

The target of assay [9] is 3',5'-cyclic-AMP phosphodiesterase 4B (Homo sapiens) (UniProt Q07343). Description: qHTS Assay for Inhibitors of PDE-IV (AID 607; active = well fitted activation curve with a large enough effect in the main read-out, with a control signal flat, not every such curve was filed as active; also: % of control where 0% means no effect). The note with it: HEK293 ACTOne CNG channel cells, membrane potential fluorescence; series mostly up to 22.9 µM. Summed up:
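HEK293 ACTOne cells with CNG channel (1000/well), endogenous PDE4; membrane potential dye, compounds up to 22.9 uM final. Fluorescence Ex 535/Em 590; RO 20-1724 (100 uM final) as reference.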
Background: In qHTS, concentration-response curves come from the screen itself.

The target of assay [10] is Cytochrome P450 2C9 (Homo sapiens) (UniProt P11712). Description: qHTS Assay for Inhibitors and Substrates of Cytochrome P450 2C9 (AID 883; active = well fitted curve in the direction sought with a large enough effect; an effect the other way counts as inactive or inconclusive; also: potency is read from the fitted curve at half-maximal effect; nearly all actives have a fitted effect of over 60% in size). The note with it: recombinant CYP2C9, luciferin-H luminescence, 60 min; series mostly up to 57.1 µM. Summed up: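 Inhibition of CYP2C9 is scored as loss of luminescence, with 57uM sulphaphenazole defining 100% inhibition. Substrate Luciferin-H is used at 100uM, equal to its KM; enzyme at 10nM in 25mM KPO4, 60 min at 37C with NADPH regeneration.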

Assay [11] concerns the target Cytochrome P450 3A4 (Homo sapiens) (UniProt P08684). The assay is described as follows: qHTS Assay for Activators of Cytochrome P450 3A4 (AID 885; active = well fitted curve in the direction sought with a large enough effect; an effect the other way counts as inactive or inconclusive; also: nearly all actives have a fitted effect of over 65% in size). The note with it: recombinant CYP3A4, Luciferin-PPXE luminescence, 60 min; series mostly up to 57.1 µM. Summed up: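 Human CYP3A4 (20 nM) with Luciferin-PPXE at 25 uM (its KM) in 200 mM KPO4; 10 min compound preincubation, then NADPH regeneration and 60 min reaction at RT. Luciferin read by luminescence; normalized to 57 uM ketoconazole full inhibition.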

Assay [12] has as its target Cytochrome P450 2D6 (Homo sapiens) (UniProt P10635). The assay is described as follows: qHTS Assay for Inhibitors and Substrates of Cytochrome P450 2D6 (AID 891; active = well fitted curve in the direction sought with a large enough effect; an effect the other way counts as inactive or inconclusive;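 also: luciferin methyl ether substrate demethylated by CYP2D6 with NADPH regeneration; % is scaled to controls: 0 for no effect and ±100 for the full control effect; nearly all actives have a fitted effect of over 60% in size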). The note with it: recombinant CYP2D6, luciferin-ME EGE luminescence; series mostly up to 11.4 µM. In short, it runs like this: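 Human CYP2D6 (5 nM) with 30 uM Luciferin-ME EGE (at Km) in 100 mM KPO4, compound preincubated 10 min, then NADPH regeneration system for 60 min at room temperature. Luciferin read by luminescence; normalized to 1.43 uM quinidine.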

Assay [13] concerns the target Cytochrome P450 2C19 (Homo sapiens) (UniProt P33261). The assay is described as follows: qHTS Assay for Inhibitors and Substrates of Cytochrome P450 2C19 (AID 899; active = well fitted curve in the direction sought with a large enough effect; an effect the other way counts as inactive or inconclusive; also: nearly all actives have a fitted effect of over 60% in size; also: potency is read from the fitted curve at half-maximal effect). The conditions noted are these: recombinant CYP2C19, luciferin-H EGE luminescence; series mostly up to 11.4 µM. In short, it runs like this:
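5nM enzyme + 10uM Luciferin-H EGE (=KM), 50mM KPO4; cpd pin-transferred, 10 min 37C; NADPH regen, 60 min 37C; stopped w/ luciferin detection reagent, 20 min; luminescence. Normalized to 57uM ketoconazole (AC100).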

In assay [14] the target is Cytochrome P450 3A4 (Homo sapiens) (UniProt P08684). The assay is described as follows: qHTS Assay for Inhibitors and Substrates of Cytochrome P450 3A4 (AID 884; active = well fitted curve in the direction sought with a large enough effect; an effect the other way counts as inactive or inconclusive; also: potency is read from the fitted curve at half-maximal effect; nearly all actives have a fitted effect of over 50% in size). The conditions noted are these: recombinant CYP3A4, Luciferin-PPXE luminescence; series mostly up to 57.1 µM. Summed up:
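20 nM human CYP3A4 with 25 uM Luciferin-PPXE (at KM) in 200 mM KPO4, preincubated 10 min with compound; NADPH regeneration started a 60 min RT reaction. Luciferin detected by luminescence, normalized to 57 uM ketoconazole as full inhibition.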

Chain of Lysosomal acid glucosylceramidase (Homo sapiens) (P04062 whole entry, looked up): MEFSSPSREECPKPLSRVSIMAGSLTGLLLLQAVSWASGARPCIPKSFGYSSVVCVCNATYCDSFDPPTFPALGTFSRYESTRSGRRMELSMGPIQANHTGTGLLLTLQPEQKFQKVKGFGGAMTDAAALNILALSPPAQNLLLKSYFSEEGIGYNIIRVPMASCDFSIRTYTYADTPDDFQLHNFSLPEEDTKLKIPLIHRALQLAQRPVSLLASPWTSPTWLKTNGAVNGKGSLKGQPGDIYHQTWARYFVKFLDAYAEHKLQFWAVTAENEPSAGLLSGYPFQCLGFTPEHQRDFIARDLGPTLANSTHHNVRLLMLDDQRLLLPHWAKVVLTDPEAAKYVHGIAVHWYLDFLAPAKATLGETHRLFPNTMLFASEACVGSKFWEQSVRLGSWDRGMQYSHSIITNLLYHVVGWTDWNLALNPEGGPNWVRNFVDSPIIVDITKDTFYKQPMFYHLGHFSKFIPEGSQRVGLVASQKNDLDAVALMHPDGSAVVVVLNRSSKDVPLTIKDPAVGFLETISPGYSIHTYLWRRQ
Chain of Cytochrome P450 1A2 (Homo sapiens) (P05177 whole entry, looked up): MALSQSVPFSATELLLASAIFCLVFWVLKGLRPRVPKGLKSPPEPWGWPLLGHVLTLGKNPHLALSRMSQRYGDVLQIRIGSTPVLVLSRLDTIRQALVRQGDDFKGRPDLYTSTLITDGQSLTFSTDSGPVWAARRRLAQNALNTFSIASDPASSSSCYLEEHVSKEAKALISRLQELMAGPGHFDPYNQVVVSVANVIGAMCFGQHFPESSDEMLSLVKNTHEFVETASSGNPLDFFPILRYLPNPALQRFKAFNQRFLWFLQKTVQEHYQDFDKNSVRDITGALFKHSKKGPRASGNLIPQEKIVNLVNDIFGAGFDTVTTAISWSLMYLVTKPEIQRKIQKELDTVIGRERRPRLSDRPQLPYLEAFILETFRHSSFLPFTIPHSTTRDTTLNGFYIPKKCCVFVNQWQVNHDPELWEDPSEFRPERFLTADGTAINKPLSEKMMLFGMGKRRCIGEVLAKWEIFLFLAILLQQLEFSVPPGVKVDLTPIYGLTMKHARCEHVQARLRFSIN
Chain of Cytochrome P450 3A4 (Homo sapiens) (P08684 whole entry, looked up): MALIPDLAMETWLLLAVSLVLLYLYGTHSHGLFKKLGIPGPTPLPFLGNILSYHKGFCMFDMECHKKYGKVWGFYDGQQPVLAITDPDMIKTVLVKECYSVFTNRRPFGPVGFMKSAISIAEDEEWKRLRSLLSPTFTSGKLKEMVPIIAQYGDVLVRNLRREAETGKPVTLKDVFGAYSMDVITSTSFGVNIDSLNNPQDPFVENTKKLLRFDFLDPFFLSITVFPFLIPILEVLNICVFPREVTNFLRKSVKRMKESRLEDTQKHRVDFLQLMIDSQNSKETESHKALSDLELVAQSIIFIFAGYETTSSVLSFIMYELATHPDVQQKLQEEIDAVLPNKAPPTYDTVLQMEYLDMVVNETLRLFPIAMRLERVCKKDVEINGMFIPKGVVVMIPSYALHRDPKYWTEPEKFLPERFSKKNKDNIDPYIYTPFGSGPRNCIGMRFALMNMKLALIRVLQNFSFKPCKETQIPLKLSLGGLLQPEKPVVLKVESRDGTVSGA
Chain of Glucocorticoid receptor (Homo sapiens) (P04150 whole entry, looked up): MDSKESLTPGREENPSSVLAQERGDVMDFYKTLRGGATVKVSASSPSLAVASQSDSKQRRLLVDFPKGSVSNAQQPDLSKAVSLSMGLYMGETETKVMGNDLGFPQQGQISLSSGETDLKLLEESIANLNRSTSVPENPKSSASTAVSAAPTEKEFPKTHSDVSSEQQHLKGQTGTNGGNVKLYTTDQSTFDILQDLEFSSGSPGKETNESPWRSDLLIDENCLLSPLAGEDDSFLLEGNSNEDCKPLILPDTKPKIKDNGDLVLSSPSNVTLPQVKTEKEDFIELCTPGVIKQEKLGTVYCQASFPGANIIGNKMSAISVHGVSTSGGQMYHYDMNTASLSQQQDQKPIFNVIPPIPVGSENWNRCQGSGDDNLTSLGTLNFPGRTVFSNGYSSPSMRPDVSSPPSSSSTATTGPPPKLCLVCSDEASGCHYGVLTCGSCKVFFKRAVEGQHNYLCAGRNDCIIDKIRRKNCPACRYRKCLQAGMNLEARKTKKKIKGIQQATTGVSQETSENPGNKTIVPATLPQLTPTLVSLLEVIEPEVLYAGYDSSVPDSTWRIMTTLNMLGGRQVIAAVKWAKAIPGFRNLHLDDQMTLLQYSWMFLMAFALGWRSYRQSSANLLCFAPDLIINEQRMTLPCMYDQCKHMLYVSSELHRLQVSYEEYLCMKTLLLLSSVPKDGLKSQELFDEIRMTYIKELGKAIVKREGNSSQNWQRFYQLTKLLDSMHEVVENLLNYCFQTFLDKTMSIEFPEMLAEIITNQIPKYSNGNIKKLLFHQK
Chain of 3',5'-cyclic-AMP phosphodiesterase 4B (Homo sapiens) (Q07343 whole entry, looked up): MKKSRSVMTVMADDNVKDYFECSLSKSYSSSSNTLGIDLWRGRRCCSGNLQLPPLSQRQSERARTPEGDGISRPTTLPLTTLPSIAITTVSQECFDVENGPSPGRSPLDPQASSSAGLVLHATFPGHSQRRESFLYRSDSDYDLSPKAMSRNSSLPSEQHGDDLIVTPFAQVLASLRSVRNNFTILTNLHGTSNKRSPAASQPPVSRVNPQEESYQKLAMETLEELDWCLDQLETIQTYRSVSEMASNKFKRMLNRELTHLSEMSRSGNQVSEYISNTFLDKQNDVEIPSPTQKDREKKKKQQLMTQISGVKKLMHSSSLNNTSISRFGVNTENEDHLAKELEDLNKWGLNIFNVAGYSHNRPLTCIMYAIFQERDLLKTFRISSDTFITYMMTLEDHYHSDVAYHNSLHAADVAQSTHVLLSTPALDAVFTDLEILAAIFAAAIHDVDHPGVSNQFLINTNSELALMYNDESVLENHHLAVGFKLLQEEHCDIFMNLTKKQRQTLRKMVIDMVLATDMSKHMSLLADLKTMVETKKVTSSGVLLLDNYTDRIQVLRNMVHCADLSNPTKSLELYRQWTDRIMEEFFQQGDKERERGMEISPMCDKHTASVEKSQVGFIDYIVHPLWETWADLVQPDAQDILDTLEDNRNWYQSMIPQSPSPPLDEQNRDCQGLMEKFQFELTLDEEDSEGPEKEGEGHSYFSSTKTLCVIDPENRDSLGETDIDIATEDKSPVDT
Chain of Cytochrome P450 2C19 (Homo sapiens) (P33261 whole entry, looked up): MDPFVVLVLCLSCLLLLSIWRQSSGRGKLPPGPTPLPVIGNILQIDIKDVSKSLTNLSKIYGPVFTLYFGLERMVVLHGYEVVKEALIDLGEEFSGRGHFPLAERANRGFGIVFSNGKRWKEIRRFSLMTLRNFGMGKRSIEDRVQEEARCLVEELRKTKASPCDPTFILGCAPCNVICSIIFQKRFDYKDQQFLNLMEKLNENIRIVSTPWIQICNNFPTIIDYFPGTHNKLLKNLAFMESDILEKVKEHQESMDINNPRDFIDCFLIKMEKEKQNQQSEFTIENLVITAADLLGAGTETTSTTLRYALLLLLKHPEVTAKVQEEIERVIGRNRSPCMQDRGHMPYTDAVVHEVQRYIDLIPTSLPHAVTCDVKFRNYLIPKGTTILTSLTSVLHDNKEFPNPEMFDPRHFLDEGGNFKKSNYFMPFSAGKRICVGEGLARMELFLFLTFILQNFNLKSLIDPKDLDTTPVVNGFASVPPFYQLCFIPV
Chain of Cytochrome P450 2C9 (Homo sapiens) (P11712 whole entry, looked up): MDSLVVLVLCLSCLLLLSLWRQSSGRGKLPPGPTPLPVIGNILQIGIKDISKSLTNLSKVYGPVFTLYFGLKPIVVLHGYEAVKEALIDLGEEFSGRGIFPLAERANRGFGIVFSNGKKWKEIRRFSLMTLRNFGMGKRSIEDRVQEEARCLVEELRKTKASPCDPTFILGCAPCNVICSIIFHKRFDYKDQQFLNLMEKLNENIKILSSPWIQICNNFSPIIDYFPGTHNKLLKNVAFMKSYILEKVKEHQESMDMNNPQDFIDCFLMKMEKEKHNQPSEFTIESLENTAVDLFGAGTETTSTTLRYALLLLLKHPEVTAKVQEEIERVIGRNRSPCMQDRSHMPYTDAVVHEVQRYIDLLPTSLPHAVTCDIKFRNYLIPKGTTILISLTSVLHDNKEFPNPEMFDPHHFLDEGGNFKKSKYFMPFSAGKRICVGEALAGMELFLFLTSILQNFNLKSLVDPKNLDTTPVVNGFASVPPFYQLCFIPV
Chain of Cytochrome P450 2D6 (Homo sapiens) (P10635 whole entry, looked up): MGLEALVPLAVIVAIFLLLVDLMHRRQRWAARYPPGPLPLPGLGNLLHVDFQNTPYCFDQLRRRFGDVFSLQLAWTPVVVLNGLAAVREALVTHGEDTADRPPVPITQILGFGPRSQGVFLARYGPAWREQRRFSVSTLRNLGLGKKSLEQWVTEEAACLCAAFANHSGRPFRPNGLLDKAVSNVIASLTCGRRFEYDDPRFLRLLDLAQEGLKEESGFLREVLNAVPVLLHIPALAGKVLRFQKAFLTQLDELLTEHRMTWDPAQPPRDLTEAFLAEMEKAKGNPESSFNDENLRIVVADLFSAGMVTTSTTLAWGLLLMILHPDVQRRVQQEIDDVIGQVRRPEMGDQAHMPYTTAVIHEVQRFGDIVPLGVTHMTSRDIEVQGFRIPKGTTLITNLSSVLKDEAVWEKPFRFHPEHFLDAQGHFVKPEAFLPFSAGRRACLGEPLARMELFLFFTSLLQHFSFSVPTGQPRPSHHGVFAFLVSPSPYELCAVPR

In the case of `Nc1nnnn1CCO`, the Potency in assay [1] is more than 11.4 µM; in assay [3], 6.31 µM (active); in assay [6] it was more than 46 µM; in [7], more than 9.22 µM. The activity change, negative = inhibition in assay [2] was 7.2%; in assay [4], 8%; in assay [8], 3.27% [at 11.4 µM]. Moreover, the activity, negative = inhibition in assay [5] was 12%. The result in [9] was inactive.

In the case of `C[C@H](Br)CN(C[C@H](C)Br)c1ccc2c(c1)Cc1ccccc1-2`, the Potency in assay [1] is more than 11.4 µM; in [3], 3.16 µM (active); in assay [6], more than 46 µM; in [7], more than 9.22 µM; in assay [10], 3.16 µM (active); in assay [13], 2.51 µM (active). Moreover, the activity change, negative = inhibition in [2] was -9.29%; in [4] it was 8.25%; in [8], -8.45% [at 11.4 µM]. The activity, negative = inhibition in [5] is -7.03%. The molecule was classed as inactive in assay [9]. In addition, in assay [11], the activity change, positive = activation was -34.7% [at 11.4 µM]. The Potency entry in [12] was “inactive”.

`Nc1ccc(S(=O)(=O)c2ccc(NCN3C(=O)NC(=O)C(=O)C3=O)cc2)cc1`: the Potency in [1] was more than 11.4 µM; in [6], more than 46 µM; in assay [7], more than 9.22 µM; in [14], 2 µM (active). Also, the activity change, negative = inhibition in [2] is -11.3%; in assay [4], 14.2%; in assay [8], 1.4% [at 11.4 µM]. Besides, the Potency result in [3] and in assay [13] was “inactive” each time. For the same molecule, in assay [5], the activity, negative = inhibition was -4.49%. Moreover, the molecule was classed as inactive in [9]. The activity change, positive = activation in assay [11] was -78% [at 11.4 µM].

On to `C[C@@H](O)CN(CCN(C[C@@H](C)O)C[C@@H](C)O)C[C@@H](C)O.O=[N+]([O-])O.[Cu]`, for which the Potency is more than 11.4 µM in assay [1]; 5.01 µM (active) in [3]; more than 46 µM in assay [6]; more than 9.22 µM in [7]; 0.794 µM (active) in [10]; 0.398 µM (active) in assay [13]. Also, the activity change, negative = inhibition in assay [2] was -0.101%; in assay [4], -2.32%; in assay [8] it was -3.67% [at 11.4 µM]. Also, the activity, negative = inhibition in assay [5] is 2.41%. The outcome in assay [9] was inactive. The activity change, positive = activation in assay [11] was -36.8% [at 11.4 µM].

With `NC[C@@H](O)CSP(=O)(O)O`, the Potency was more than 11.4 µM in [1], more than 46 µM in assay [6] and more than 9.22 µM in assay [7]. The activity change, negative = inhibition in assay [2] is -1.23%; in assay [4] it was -18.7%; in assay [8], -5.07% [at 11.4 µM]. Further, the Potency result in [3] is “inactive”. Further, the activity, negative = inhibition in assay [5] is 2.46%. In addition, the outcome in assay [9] was inactive.

For `Nc1nc(N)c(N=Nc2ccc([As](=O)(O)O)cc2)c(=O)[nH]1`, the Potency in [1] was more than 11.4 µM; in [6], more than 46 µM; in assay [7], more than 9.22 µM. In addition, the activity change, negative = inhibition is 6.48% in assay [2], -14.9% [at 2.29 µM] in assay [3], 5.43% in assay [4] and 5.04% [at 11.4 µM] in assay [8]. The activity, negative = inhibition in [5] was 0.893%. Besides, the molecule was called inactive in assay [9].

Consider `NCCP(=O)(O)O`, for which the Potency in [1] was more than 11.4 µM; in [6], more than 46 µM; in assay [7], more than 9.22 µM. Further, the activity change, negative = inhibition was 3.81% in assay [2], 9.11% in [4] and 3.4% [at 11.4 µM] in assay [8]. Moreover, the Potency entry in [3] was “inactive”. For the same molecule, the activity, negative = inhibition in assay [5] was 10.6%. Further, the molecule was classed as inactive in [9].

Take `[N-]=[N+]=NCC(=O)c1c[nH]c(=O)[nH]c1=O`: the Potency in assay [1] was more than 11.4 µM; in assay [6], more than 46 µM; in [7], more than 9.22 µM. In addition, the activity change, negative = inhibition in assay [2] is 12.2%; in [3], 0.1% [at 2.29 µM]; in assay [4] it was 5.05%; in [8], 0.476% [at 11.4 µM]. In addition, the activity, negative = inhibition in [5] is 1.86%. In assay [9], the result was inactive.

On to `CN(C)CS/C(N)=N/[C@H](O)C(Cl)(Cl)Cl`, for which the Potency in [1] is more than 11.4 µM; in assay [6] it was more than 46 µM; in assay [7], more than 9.22 µM. The activity change, negative = inhibition is 1.46% in assay [2], 4.1% [at 2.29 µM] in assay [3], 23.1% in [4] and 3.54% [at 11.4 µM] in assay [8]. Moreover, the activity, negative = inhibition in [5] was 3.46%. Further, in assay [9], the result was inactive.

For `N[C@H](Cc1ccc2oc3cc(=O)c4ccccc4c-3nc2c1)C(=O)O`, the Potency in assay [1] is more than 11.4 µM; in assay [3], 1.26 µM (active); in assay [6], more than 46 µM; in assay [7] it was more than 9.22 µM. Moreover, the activity change, negative = inhibition is 25.4% in [2], -17.2% in assay [4] and 0.331% [at 11.4 µM] in assay [8]. In addition, the activity, negative = inhibition in assay [5] was 7.75%. In assay [9], the call was inactive. For the same molecule, in assay [11], the activity change, positive = activation is -32.5% [at 11.4 µM].

In the case of `O=C(C[C@H](c1ccccc1)c1c(O)c2ccccc2oc1=O)c1ccccc1`, the Potency in assay [1] was more than 11.4 µM; in assay [6], more than 46 µM; in [7], more than 9.22 µM; in assay [10], 0.631 µM (active). Moreover, the activity change, negative = inhibition in [2] was 2.29%; in assay [3], -12.6% [at 2.29 µM]; in [4], 11.4%; in assay [8], -4.41% [at 11.4 µM]. In addition, the activity, negative = inhibition in assay [5] is -9.56%. The outcome in assay [9] was inactive. Besides, in [11], the activity change, positive = activation was -30.1% [at 11.4 µM].

With `COC(=O)[C@H]1C(=O)[C@H](C(=O)OC)[C@@H]2CC[C@H]1N2C`, the Potency is more than 11.4 µM in assay [1], 0.794 µM (active) in assay [3], more than 46 µM in assay [6] and more than 9.22 µM in [7]. Moreover, the activity change, negative = inhibition is 12.9% in [2], 11.3% in assay [4] and 4.63% [at 11.4 µM] in assay [8]. Further, the activity, negative = inhibition in assay [5] is 7.99%. The molecule was classed as inactive in assay [9].
